# Reference: PubChem BioAssay (EPA / NIEHS)
# Values joined by “and” are separate entries in the source; they are usually repeats but may differ in a detail not shown here. Equal entries are not always repeated. Results filed as inconclusive are left out. More than one record can exist for a structure, and the calls need not agree. Active and inactive are the calls of the source. How the source made its calls, unless noted: active means hit-call score of the fitted dose curve at least 0.9, where 1 is the maximum; inactive means score below 0.9.
# What was measured:
# [1] = biological target: human Vitamin D Receptor (VDR), VDR (gene 7421) (UniProt P11473); test: ATG_VDR_TRANS: Attagene TRANS-FACTORIAL HepG2 Assay for human Vitamin D Receptor (VDR) (AID 2283022; active means hit-call score of the fitted dose curve at least 0.9, where 1 is the maximum)
# Outline: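 RT-PCR/capillary electrophoresis read-out of reporter mRNA induction in transiently transfected HepG2; 24 h dosing; chimeric NR-Gal4 (TRANS format); gain-of-signal fit against DMSO baseline.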
# [2] = read-out: Monokine induced gamma interferon (MIG), CXCL9 (gene 4283); test: BSK_3C_MIG: BioMAP Diversity Plus: 3C Assay for Monokine induced gamma interferon (MIG) Biomarker Activity (AID 2283021); details: primary human endothelial cells (HUVEC); actives raise or lower the signal
# Outline: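 ELISA-measured MIG in dosed HUVEC 3C cultures at 24 h, analysed by bidirectional fitting with DMSO defining baseline activity.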
# [3] = read-out: Matrix Metallopeptidase 1 (MMP1), MMP1 (gene 4312); test: BSK_BE3C_MMP1: BioMAP Diversity Plus: BE3C Assay for Matrix Metallopeptidase 1 (MMP1) Biomarker Activity (AID 2283024); details: primary human bronchial epithelial cells; actives raise or lower the signal
# Outline: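 In this multiplexed primary-cell system, human bronchial epithelium received chemicals for 24 h before an ELISA for MMP1. Values reflect bidirectional fits normalised to the DMSO baseline.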
# [4] = BSK_3C_Vis: BioMAP Diversity Plus: 3C Assay for Morphology Visualization (AID 2283025); details: primary human endothelial cells (HUVEC);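 further: fitted both ways so gain or loss versus DMSO counts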
# Outline: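 Light-microscopy morphology readout, 24 h exposure, human primary umbilical vein endothelium; analysed relative to DMSO with bidirectional fitting.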
# [5] = read-out: Pselectin, SELP (gene 6403); test: BSK_4H_Pselectin: BioMAP Diversity Plus: 4H Assay for Pselectin Biomarker Activity (AID 2283026); details: primary human endothelial cells (HUVEC); actives raise or lower the signal
# Outline: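 Bidirectional fits against DMSO gave the endpoint. Cells: primary human umbilical vein endothelium, chemical-treated for 24 h before ELISA detection of P-selectin.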
# [6] = BSK_4H_SRB: Viability Assessment in the BioMAP Diversity Plus: 4H Assay (AID 2283027); details: primary human endothelial cells (HUVEC);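 further: cells exposed to compound for 24 h before staining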
# Outline: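 HUVEC, 24 h post-dose; 10% TCA fix, 0.1% SRB stain, A560 nm. Total protein = overt cytotoxicity, parallel to biomarker read. Bidirectional fit vs DMSO baseline.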
# [7] = BSK_BE3C_SRB: Viability Assessment in the BioMAP Diversity Plus: BE3C Assay (AID 2283028); details: primary human bronchial epithelial cells
# Outline: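 Primary human bronchial epithelium; chemical dosing, 24 h; 10% TCA fix, 0.1% SRB stain, A560; bidirectional fit vs DMSO baseline.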
# [8] = read-out: Thrombomodulin, THBD (gene 7056); test: BSK_3C_Thrombomodulin: BioMAP Diversity Plus: 3C Assay for Thrombomodulin Biomarker Activity (AID 2283029); details: primary human endothelial cells (HUVEC); actives raise or lower the signal
# Outline: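 In a multiplexed primary-cell system, human umbilical vein endothelium received chemical and was assayed 24 h later for thrombomodulin by ELISA. Parallel cultures were SRB-stained (0.1% SRB after 10% TCA fixation, read at 560 nm) to flag cytotoxicity.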
# [9] = read-out: Urokinase-type plasminogen activator receptor (uPAR), PLAUR (gene 5329); test: BSK_4H_uPAR: BioMAP Diversity Plus: 4H Assay for Urokinase-type plasminogen activator receptor (uPAR) Biomarker Activity (AID 2283030); details: primary human endothelial cells (HUVEC); actives raise or lower the signal
# Outline: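 HUVEC, 24 h post-dose; uPAR by ELISA; bidirectional fit vs DMSO baseline.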
# Sequence of human Vitamin D Receptor (VDR), VDR (gene 7421) (P11473 whole entry, looked up, the tested form may be a part): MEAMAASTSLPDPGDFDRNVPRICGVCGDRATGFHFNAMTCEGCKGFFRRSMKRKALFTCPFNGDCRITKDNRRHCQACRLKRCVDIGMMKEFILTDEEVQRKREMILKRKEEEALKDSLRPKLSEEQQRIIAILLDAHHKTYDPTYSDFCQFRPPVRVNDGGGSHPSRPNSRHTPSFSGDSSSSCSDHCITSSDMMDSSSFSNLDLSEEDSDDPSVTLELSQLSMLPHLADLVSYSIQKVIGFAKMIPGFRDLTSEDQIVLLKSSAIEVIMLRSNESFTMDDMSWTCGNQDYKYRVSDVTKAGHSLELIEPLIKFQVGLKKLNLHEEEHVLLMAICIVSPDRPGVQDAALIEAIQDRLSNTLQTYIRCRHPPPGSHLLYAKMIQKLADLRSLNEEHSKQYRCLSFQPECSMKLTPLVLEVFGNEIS
compound,measurement,setting,value
C[Si](C)(C)O[Si](C)(C)C,outcome,[1],inactive
C[C@H](CCC(=O)NCC(=O)O)[C@H]1CC[C@H]2[C@@H]3[C@H](O)C[C@@H]4C[C@H](O)CC[C@]4(C)[C@H]3C[C@H](O)[C@]12C,outcome,[1],inactive
CC(C)=CCCC(C)CCOC=O (configuration not stated),outcome,[1],inactive
Nc1ccc(N)c2c1C(=O)c1ccccc1C2=O,outcome,[1],inactive
CCCCCCCCCCCCN1CCCCCC1=O,outcome,[1],inactive
IC(I)I,outcome,[2],inactive
same,outcome,[3],inactive
same,outcome,[4],inactive
same,outcome,[5],inactive
same,outcome,[6],inactive
same,outcome,[7],inactive
same,outcome,[8],inactive
same,outcome,[9],inactive
C=C1CC[C@H](O)C/C1=C/C=C1\CCC[C@]2(C)[C@@H]([C@H](C)/C=C/[C@H](C)C(C)C)CC[C@@H]12,AC50,[1],3.98 µM (active)
CC(C)NCC(O)COc1ccc(CC(N)=O)cc1 (configuration not stated),outcome,[1],inactive
CCCCCCC(CO)CCCC (configuration not stated),outcome,[2],inactive
same,outcome,[3],inactive
same,outcome,[5],inactive
same,outcome,[6],inactive
same,outcome,[7],inactive
same,outcome,[8],inactive
same,outcome,[9],inactive
COc1ccc(CCO)cc1,outcome,[1],inactive
COc1ccc(N=Nc2cc(C)c(N=Nc3ccc(S(=O)(=O)O)cc3)cc2OC)cc1,outcome,[1],inactive
O=C(c1ccccc1)C(O)c1ccccc1 (configuration not stated),outcome,[1],inactive
CC(CN=Cc1ccccc1O)N=Cc1ccccc1O (configuration not stated),outcome,[2],inactive
same,outcome,[3],inactive
same,outcome,[5],inactive
same,outcome,[6],inactive
same,outcome,[7],inactive
same,outcome,[8],inactive
same,outcome,[9],inactive
CCC1(C)NC(=O)NC1=O (configuration not stated),outcome,[1],inactive
CC(C)Nc1nc(N)nc(Cl)n1,outcome,[1],inactive
Cc1ccc(S(=O)(=O)Oc2ccc(N=Nc3ccc(-c4ccc(N=Nc5c(O)ccc6cc(S(=O)(=O)O)cc(S(=O)(=O)O)c56)c(C)c4)cc3C)cc2)cc1,outcome,[1],inactive
C1CCOC1,outcome,[1],inactive
COC(=O)c1ccc(C)cc1C1=NC(C)(C(C)C)C(=O)N1 (configuration not stated) (tested in a mixture with another compound),outcome,[1],inactive
CCOC(=O)C(C#N)=C(c1ccccc1)c1ccccc1,outcome,[2],inactive
same,AC50,[3],25.2 µM (active) and 31.1 µM (active)
same,outcome,[5],inactive
same,outcome,[6],inactive
same,outcome,[7],inactive
same,AC50,[8],8.14 µM (active)
same,outcome,[8],inactive
same,outcome,[9],inactive
O=C(CS)OCCOC(=O)CS,outcome,[1],inactive
CCCC1O[C@@H]2C[C@H]3[C@@H]4CCC5=CC(=O)C=C[C@]5(C)[C@H]4[C@@H](O)C[C@]3(C)[C@]2(C(=O)CO)O1 (some centres not stated),outcome,[1],inactive
CCCN(CCC)S(=O)(=O)c1ccc(C(=O)O)cc1,outcome,[1],inactive
O=C(CC(=O)c1ccccc1)c1ccccc1,outcome,[1],inactive
CCCCCCCC/C=C\CCCCCCCC(=O)OCC,outcome,[1],inactive
CC(C)CC(C)CC(O)CC(C)C (configuration not stated),outcome,[1],inactive
Cc1cc(=O)oc2cc(N(C)C)ccc12,outcome,[1],inactive
